This passage reports inhibition results from PubChem BioAssay AID588338 (NMMLSC, 2011).

Values joined by “and” are separate entries in the source; they are usually repeats but may differ in a detail not shown here. Equal entries are not always repeated. The whole screen tested about 1,300 compounds, of which about 20 (2%) were called active. These entries were drawn from the full list. Values without a mark were called inactive.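 The calls were made as follows: active = inhibition above 50%, about 3 SD of the inhibition seen with non-fluorescent compounds; inactive = the rest.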

The assay in a line: GST-fluorescein capture on glutathione beads, confirmation, artefact control for arrestin-AP2 inhibitor project, biochemical, cherry pick 1, flow cytometry (AID 588338).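 Also: fluorescein maleimide labelled GST captured on 4 micron glutathione beads; higher means more loss of bead fluorescence from quenching or blocked binding.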 The following applies: GST-fluorescein binding to GSH beads, fluorescence, counter-screen; at 10 µM; stronger effect = higher value. A general note: Flow cytometry measures light scatter and fluorescence of single cells or particles in a stream.
Broadly, the inhibition is the drop in the measured response relative to a control, in per cent. As to `COc1cccc(-n2c(SCC(=O)c3c[nH]c4ccccc34)nc3ccccc3c2=O)c1`, the inhibition is 57.9% (active).

Take `O=c1[nH]c2ccccc2n2c(-c3ccccc3)nnc12`: the inhibition was 36.4%.

For `CC(NC(=O)c1cc2cc(Cl)ccc2oc1=N)c1ccccc1` (centres undefined), the inhibition is -2.36%.

Regarding `O=C(NCc1ccco1)c1ccc(CS(=O)(=O)Cc2ccc(F)cc2)o1`, the inhibition was -8.88%.

As to `CCCc1ccc(-c2csc(NC(=O)Cc3cccs3)n2)cc1`, the inhibition was -4.6%.

`COc1cc2c(cc1NC(=O)COC(=O)/C=C/c1ccccc1)oc1ccccc12`: the inhibition was -10.3%.

Take `O=C(NCC1(N2CCCCC2)CCCCC1)c1cccc(S(=O)(=O)Nc2ccccc2Cl)c1`: the inhibition is -0.81%.

Regarding `Cc1ccc(Cl)cc1-c1ccc(/C=N/n2cnnc2)o1`, the inhibition was -2.14%.

For `Cc1cc(C(=O)OCC(=O)c2c(N)n(C)c(=O)n(C)c2=O)c(C)o1`, the inhibition is -2.19% and 1.72%.

As to `CC(C)C[C@H](NC(=O)N1CCn2c1nc1ccccc12)C(=O)NC1CC1`, the inhibition is -5.48%.

As for `COc1ccc(/C=C2\SC(=S)N(CCC(=O)Nc3ccccn3)C2=O)cc1OC`, the inhibition was -0.03%.

Regarding `NC(=O)C1CCN(C(=O)CC2C(=O)NCCN2Cc2cccc(Oc3ccccc3)c2)CC1` (centres undefined), the inhibition was -3.68%.

As for `Cc1ccc(CN2C(=O)CCC2C(=O)NCCCN2CCCCC2C)cc1` (centres undefined), the inhibition was -11.5%.

On to `COc1cc2c(cc1OC)CN(C(=O)c1cc(=O)c3ccccc3o1)CC2`, for which the inhibition is -0.62%.

As to `Cc1ccc(C)c(NC(=S)NNC(=S)Nc2ccc(C(C)C)cc2)c1`, the inhibition was 0.62%.

`O=C(C1CCCO1)N1CCN(S(=O)(=O)c2ccc(Br)cc2)CC1` (centres undefined): the inhibition was -16.4%.

In the case of `CN(C(=O)COC(=O)c1cc(=O)[nH]c2ccccc12)C1CCCCC1`, the inhibition was -4.98%.

With `Brc1ccccc1C1Nc2cccc3cccc(c23)N1`, the inhibition was 1.35%.

On to `Cc1cccc(NC(=S)NC(=O)c2ccc(Br)o2)c1`, for which the inhibition was -2.99%.

Regarding `CC(C)(C)c1ccc(C(=O)NCCn2c(N)c(C#N)c3nc4ccccc4nc32)cc1`, the inhibition was 1.49%.

In the case of `COC(=O)c1cc(NC(=O)c2nn(C)c(=O)c3ccccc23)cc(C(=O)OC)c1`, the inhibition was -0.11%.

In the case of `CCn1c(=O)n(CC)c2cc(N3CCCC3)c(NC(=O)c3ccccc3Br)cc21`, the inhibition is -4.23%.

With `CCOc1ccc(C(=O)NC2CCN(CC(=O)NCc3cccs3)CC2)cc1`, the inhibition was -10.1%.

Take `Cc1ccc(Nc2ccc(C(N)=O)cc2[N+](=O)[O-])cc1`: the inhibition is -6.5%.

Regarding `Cc1ccc(OCCCCc2c(C)n[nH]c2C)cc1`, the inhibition was -8.59%.

Take `CC(=O)NCCNC(=O)c1cc(-c2cccc3ccccc23)nc2ccccc12`: the inhibition was 8.05%.

For `Cc1ccc(OCCCC(=O)Nc2ccc3c(c2)OCCO3)cc1`, the inhibition is -3.79%.

On to `CN1C(=O)/C(=C/c2ccco2)SC1=Nc1cccc(C(=O)O)c1`, for which the inhibition is 0.38%.

Regarding `CCC(=O)Nc1nc2ccccc2n1Cc1ccccc1C`, the inhibition is 6.47%.

Turning to `Cc1ccc(CNC(=O)C2CC(=O)N(C3CCCCCCC3)C2)cc1` (centres undefined), the inhibition is -4.09%.

For `CCOc1ccc(-c2nnc(-c3ccco3)o2)cc1`, the inhibition was -7.89%.

As to `COCCNC(=O)Nc1ccc2nc(-c3ccco3)c(-c3ccco3)nc2c1`, the inhibition is 22.4%.

Take `CCOC(=O)N1CCN(C(=O)CNC(=O)Cc2ccc(Cl)cc2)CC1`: the inhibition is -12.7%.

For the molecule `Cc1ccc(S(=O)(=O)N2CCCCC2)cc1NC(=O)c1cccnc1`, the inhibition was -0.2%.

As to `CC(Oc1ccccc1)C(=O)NN1Cc2ccccc2C1=N` (centres undefined), the inhibition is -4.56%.

As for `Cn1c(=O)c2c(nc(N/N=C/c3cccs3)n2Cc2ccc(Br)cc2)n(C)c1=O`, the inhibition was 0.63%.

For `CC(CN1CCCCC1)OC(=O)c1ccccc1Cl` (centres undefined), the inhibition was 0.92%.

`Cc1cccc(Nc2ccccc2C(=O)NCc2ccco2)c1C`: the inhibition was -4.39%.

Consider `Cc1cc(C(=O)Nc2ccc(C)c(S(=O)(=O)N3CCOCC3)c2)c2ccccc2n1`, for which the inhibition was 3.01%.

For `COC(=O)C1CC2=C(CC(C)(C)CC2=O)N(c2ccccc2)C1=O` (centres undefined), the inhibition was -0.09%.

Regarding `COc1ccc(CCNc2ncnc3c2nnn3Cc2ccccc2)cc1`, the inhibition is 4.82%.

In the case of `NS(=O)(=O)c1ccc2nc(NC(=O)C3=COCCO3)sc2c1`, the inhibition is -9.07%.

For `CCC(C(=O)OC)n1cnc2c(oc3ccccc32)c1=O` (centres undefined), the inhibition was -1.51%.

In the case of `CC(NCCc1ccc(S(N)(=O)=O)cc1)C(=O)NCc1ccccc1` (centres undefined), the inhibition is 1.19%.

As for `Cc1cc(C)cc(Oc2nc3c(C)cccn3c(=O)c2/C=C(\C#N)C(=O)NC2CCS(=O)(=O)C2)c1` (centres undefined), the inhibition was -0.21%.

Regarding `O=C(c1ccc(S(=O)(=O)NCc2ccco2)cc1)N1CCN(c2ccccc2)CC1`, the inhibition was 8.86%.

On to `Cn1c(=O)c([N+](=O)[O-])c(Oc2ccccc2)c2ccccc21`, for which the inhibition is -0.63%.

Turning to `Cc1ccc(S(=O)(=O)N2CCN(C(=O)c3ccccc3-c3nc4ccccc4s3)CC2)c(C)c1`, the inhibition was -4.41%.

As for `Cc1ccc(S(=O)(=O)/N=C(/Nc2ccccn2)c2ccc(Cl)cc2)cc1`, the inhibition was -4.23%.

Turning to `C/C(=N\Nc1ccc([N+](=O)[O-])cc1)c1ccc(-n2nncc2C(C)(C)C)cc1`, the inhibition is 2.54%.

Take `Cc1cccc(C)c1NC(=O)C(Cl)C(=O)c1ccccc1` (centres undefined): the inhibition was -5.59%.

For the molecule `CN(C)c1ccc(NC(=O)c2ccncc2)c2ccccc12`, the inhibition is -4.94%.

As to `Cc1ccc(C2(C)NC(=O)N(CC(=O)Nc3ccccc3C(=O)N3CCCCC3)C2=O)cc1` (centres undefined), the inhibition is -3.63%.

As for `CC(C)c1nnc(NC(=O)CCC(=O)N2CCN(c3cccc(Cl)c3)CC2)s1`, the inhibition is -10.6%.
